# Experimental data as given in PubChem BioAssay AID434989 (The Scripps Research Institute Molecular Screening Center, 2010).
# Among all 330,000 compounds or so, about 1,400 (0.42%) were called active. Many of the other results were omitted from the sample, so actives are more common in it than they were. A number with no mark means an inactive call.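 The calls were made as follows: active = inhibition above its plate's threshold, mean inhibition of all tested compounds on the plate plus 3 SD (cut at about 37% in these data); inactive = the rest.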
# Target: Orexin/Hypocretin receptor type 1 (Homo sapiens) (UniProt O43613)
# Assay: OX1R (HCRTR1) antagonists, primary screen, fluorescence, CHO/OX1R cells, Fluo-8 calcium, orexin A (AID 434989);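 also: 0% = orexin A challenge wells and 100% = SB-334867-A antagonist wells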
# Details: Fluo-8 calcium fluorescence, at 5 µM, stronger effect = higher value
# Sequence of Orexin/Hypocretin receptor type 1 (Homo sapiens) (O43613 whole entry, looked up): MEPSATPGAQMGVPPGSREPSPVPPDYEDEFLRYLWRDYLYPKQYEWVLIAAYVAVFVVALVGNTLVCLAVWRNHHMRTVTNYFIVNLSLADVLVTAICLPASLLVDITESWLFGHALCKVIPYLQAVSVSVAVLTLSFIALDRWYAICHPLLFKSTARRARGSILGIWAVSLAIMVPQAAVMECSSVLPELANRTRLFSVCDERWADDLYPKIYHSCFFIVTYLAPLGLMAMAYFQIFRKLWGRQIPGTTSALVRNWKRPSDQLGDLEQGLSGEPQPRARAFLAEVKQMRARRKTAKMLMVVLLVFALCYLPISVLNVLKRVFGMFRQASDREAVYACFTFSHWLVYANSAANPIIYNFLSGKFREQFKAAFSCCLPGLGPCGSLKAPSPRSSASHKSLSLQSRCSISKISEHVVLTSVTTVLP
row,Compound,inhibition
1,CCn1c(=S)[nH]c2cc(S(=O)(=O)N3CCOCC3)ccc21,-24.1%
2,O=C(N/N=C/c1sc(N2CCCCC2)nc1-c1cccs1)c1cccnc1,44.9% (active)
3,Cc1ccc(-n2[nH]c(C)c(/C=N/N3C(=O)c4cccc5cccc(c45)C3=O)c2=O)cc1,-11.8%
4,COc1cccc(C(=O)NC(=O)Nc2nc(C)cc(C(F)(F)F)n2)c1,43.9% (active)
5,Cc1c(C(=O)Nc2cccc(S(=O)(=O)N3CCOCC3)c2)oc2ccccc12,-3.24%
6,CC1CCN(c2oc(-c3ccccc3F)nc2C#N)CC1,-6.67%
7,CCOc1ccc(NC(=O)NNC(=O)c2ccc(Cl)cc2Cl)cc1,-32.5%
8,C=CCOc1cccc(C2C(C(=O)c3ccc(C)o3)=C(O)C(=O)N2c2nnc(C)s2)c1 (stereo unspecified),51% (active)
9,O=C1[C@@H](c2ccccc2)[C@@H](c2ccccc2)N1c1cccnc1,42.8%
10,COCCn1c(C)cc(C(=O)CN2c3cccc4cccc(c34)S2(=O)=O)c1C,-15.1%
11,CCOC(=O)C1CCCN(C(=O)CSc2nnc3nc(C)cc(C)n23)C1 (stereo unspecified),-14.2%
12,O=C(CC1SCCNC1=O)Nc1ccc(Cl)c(Cl)c1 (stereo unspecified),-14.2%
13,COc1ccc(NS(=O)(=O)c2ccc(NC(=S)NC(=O)CC(C)C)cc2)cc1,50.3% (active)
14,CCOc1ccccc1Nc1ccc2nonc2c1[N+](=O)[O-],-9.48%
15,CCN([C@H](CO)C(C)C)S(=O)(=O)c1ccccc1Br,1.51%
16,Cc1c(CN2CC[C@@H](N3CCN(c4ccccn4)CC3)[C@H](O)C2)[nH]c2ccc(F)cc12,-18.8%

row,Compound,inhibition
1,OC(CNCCc1ccc(Cl)cc1Cl)COc1ccccc1 (stereo unspecified),-12.8%
2,CCN(CC(=O)NC(C)C)C(=O)c1cc(S(=O)(=O)N2CCCCC2)ccc1N1CCCCC1,-37.7%
3,CC[C@]12c3[nH]c4ccc(Cl)cc4c3CCN1C(=O)[C@@H](CC(=O)NCCCOC)C[C@@H]2C(=O)N1CCN(C(=O)c2ccco2)CC1,-0.28%
4,Nc1ncnc2c1ncn2[C@@H]1O[C@H](CNCc2cccn2-c2nccs2)[C@@H](O)[C@H]1O,-6.54%
5,O=C(COC(=O)COc1ccccc1F)Nc1cccc(S(=O)(=O)N2CCCCC2)c1,-27.3%
6,CC(C)n1cnc2c(NCc3ccccc3)cc(N[C@@H](CO)Cc3ccccc3)cc21,-6.91%
7,Fc1ccccc1/C=N/n1c(-c2cccnc2)n[nH]c1=S,-5.34%
8,O=C(Nc1ccc(C2CC2(Cl)Cl)cc1)c1cccc([N+](=O)[O-])c1 (stereo unspecified),45.8% (active)
9,O=C(COC(=O)c1ccccn1)NNC(=O)c1ccc(Br)cc1,-3.43%
10,Cc1cccc(NC(=O)NC(=S)NC(=O)c2ccccc2)c1,-26.4%
11,CCOC(=O)COn1c(=O)c(-c2ccc(OCC)cc2)[n+]([O-])c2ccccc21,-31.8%
12,O=C(CSc1ncnc2sccc12)NC1CCS(=O)(=O)C1 (stereo unspecified),-10.8%
13,O=C(CN1C(=O)NC2(CCCC2)C1=O)Nc1cc(C(F)(F)F)ccc1N1CCOCC1,-28.3%
14,COc1ccc2nc3n(c(=O)c2c1)-c1ccc(Cl)cc1C(=O)NC3Cc1ccccc1 (stereo unspecified),-24.8%
15,CCCCCCCC(=O)NC(Nc1ccccc1OC)C(Cl)(Cl)Cl (stereo unspecified),51.6% (active)
